According to PubChem BioAssay (NCI):
This is part of a sample that, as a whole, favours compounds with a hit. Of some 83,000 tested, about 20% had one in any assay.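 A percent growth of 40 corresponds to 60% growth inhibition; 0 means no net growth; -100 means all cells died. Active threshold: below 10.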 Values without a mark were called inactive. Active and inactive are the calls of the source.

Legend:
Experiment in all cases: NCI-60 one-dose screen, 48 h (100 = growth as untreated, 0 = no growth, -100 = all killed)
DU-145 prostate = conditions: 10 µM unless noted
K-562 leukemia = conditions: 10 µM unless noted
MALME-3M melanoma = conditions: 10 µM unless noted
RXF 393 renal = conditions: 10 µM unless noted
SF-295 CNS = conditions: 10 µM unless noted
UACC-257 melanoma = conditions: 10 µM unless noted
HCT-15 colon = conditions: 10 µM
HT29 colon = conditions: 10 µM unless noted
SNB-75 CNS = conditions: 10 µM unless noted
PC-3 prostate = conditions: 10 µM unless noted
SK-MEL-5 melanoma = conditions: 10 µM unless noted
LOX IMVI melanoma = conditions: 10 µM unless noted
CAKI-1 renal = conditions: 10 µM unless noted
A498 renal = conditions: 10 µM unless noted
HL-60(TB) leukemia = conditions: 10 µM unless noted
MOLT-4 leukemia = conditions: 10 µM
T-47D breast = conditions: 10 µM unless noted
BT-549 breast = conditions: 10 µM
HCC-2998 colon = conditions: 10 µM unless noted
SNB-19 CNS = conditions: 10 µM unless noted

Question: For O=C1NC(=O)C(=Cc2cn(Cc3ccccc3)c3ccccc23)C(=O)N1, which growth (DU-145 prostate) is on record?
Answer: Its growth is 100%.

Question: What about the growth (K-562 leukemia) of the same compound?
Answer: The growth was 63.5%.

Question: And the growth (MALME-3M melanoma)?
Answer: The growth was 109%.

Question: And the growth (RXF 393 renal)?
Answer: Its growth is 86.9%.

Question: And the growth (SF-295 CNS)?
Answer: The growth was 37.2%.

Question: What about the growth (UACC-257 melanoma) of the same compound?
Answer: Its growth is 34.2%.

Question: What about the growth (HCT-15 colon) of the same compound?
Answer: The growth was 93.8%.

Question: And the growth (HT29 colon)?
Answer: The growth was 105%.

Question: What about the growth (SNB-75 CNS) of the same compound?
Answer: The growth was 77.6%.

Question: What about the growth (PC-3 prostate) of the same compound?
Answer: Its growth is 84.2%.

Question: And the growth (SK-MEL-5 melanoma)?
Answer: Its growth is 101%.

Question: And the growth (LOX IMVI melanoma)?
Answer: Its growth is 83.4%.

Question: And the growth (CAKI-1 renal)?
Answer: Its growth is 62.4%.

Question: What about the growth (A498 renal) of the same compound?
Answer: The growth was -72.6% (active).

Question: And the growth (HL-60(TB) leukemia)?
Answer: Its growth is 96.3%.

Question: And the growth (MOLT-4 leukemia)?
Answer: Its growth is 132%.

Question: And the growth (T-47D breast)?
Answer: The growth was 55.9%.

Question: And the growth (BT-549 breast)?
Answer: Its growth is 77.6%.

Question: What about the growth (HCC-2998 colon) of the same compound?
Answer: The growth was 70.2%.

Question: Which results are given for Oc1ccc2c3c1O[C@H]1c4[nH]c5ccccc5c4C[C@@]4(O)C(C2)N(CC2CC2)CC[C@]314?
Answer: growth (DU-145 prostate): 96.6%; growth (K-562 leukemia): 77.7%; growth (MALME-3M melanoma): 122%; growth (SF-295 CNS): 98.3%; growth (UACC-257 melanoma): 97.4%; growth (HCT-15 colon): 99.7%; growth (HT29 colon): 83.9%; growth (SNB-75 CNS): 76.8%; growth (SNB-19 CNS): 106%; growth (PC-3 prostate): 88.1%; growth (SK-MEL-5 melanoma): 96.4%; growth (LOX IMVI melanoma): 87.3%; growth (CAKI-1 renal): 92.3%; growth (A498 renal): 100%; growth (HL-60(TB) leukemia): 98.6%; growth (MOLT-4 leukemia): 74.4%; growth (T-47D breast): 84.8%; growth (BT-549 breast): 97.4%; growth (HCC-2998 colon): 90%

Question: COc1cc(N(CCCl)CCCl)ccc1C=Nc1ccccc1C(=O)O was tested. Which growth (DU-145 prostate) did it give?
Answer: Its growth is 104%.

Question: And the growth (K-562 leukemia)?
Answer: The growth was 95%.

Question: What about the growth (RXF 393 renal) of the same compound?
Answer: Its growth is 102%.

Question: What about the growth (SF-295 CNS) of the same compound?
Answer: The growth was 98%.

Question: What about the growth (UACC-257 melanoma) of the same compound?
Answer: Its growth is 91%.

Question: What about the growth (HCT-15 colon) of the same compound?
Answer: The growth was 97.7%.

Question: What about the growth (HT29 colon) of the same compound?
Answer: Its growth is 98.2%.

Question: And the growth (SNB-75 CNS)?
Answer: Its growth is 85.8%.

Question: And the growth (SNB-19 CNS)?
Answer: The growth was 97.2%.

Question: What about the growth (PC-3 prostate) of the same compound?
Answer: Its growth is 90.3%.

Question: And the growth (SK-MEL-5 melanoma)?
Answer: The growth was 97.4%.

Question: What about the growth (LOX IMVI melanoma) of the same compound?
Answer: The growth was 101%.

Question: What about the growth (CAKI-1 renal) of the same compound?
Answer: The growth was 98.7%.

Question: And the growth (A498 renal)?
Answer: The growth was 66.3%.

Question: What about the growth (HL-60(TB) leukemia) of the same compound?
Answer: The growth was 94.8%.

Question: What about the growth (MOLT-4 leukemia) of the same compound?
Answer: Its growth is 97.2%.

Question: What about the growth (T-47D breast) of the same compound?
Answer: The growth was 97.6%.

Question: What about the growth (BT-549 breast) of the same compound?
Answer: The growth was 106%.

Question: And the growth (HCC-2998 colon)?
Answer: The growth was 88.2%.
